The subject of the test is NanoLuc luciferase (NLuc). The test can be described thus: residual bioluminescent signal relative to negative (DMSO) control; higher = less interference (more residual luciferase signal). How it is done: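 Purified luciferase (FLuc 10 nM + 10 uM D-luciferin; NLuc 10 pM + 10 uM furimazine; RLuc 50 pM + 2 uM coelenterazine) in 384-well plates; metal salt pre-incubated with enzyme 10 min at RT, substrate added and luminescence read after 10 min. Signal normalised to plate DMSO negative control (% N_VALUE = x/mean neg *100); triplicate wells at 0.01, 1 and 5 mM salt.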

Where [1] appears, read: metal salt concentration 0.01 mM, HEPES conditions (100 mM HEPES, 0.1% BSA, pH 7.5).
The mark [2] stands for this setting: metal salt concentration 0.01 mM, screening conditions (PBS, 0.1% BSA, pH 7.4).
[3] abbreviates: metal salt concentration 1 mM, HEPES conditions (100 mM HEPES, 0.1% BSA, pH 7.5).
Setting [4] is: metal salt concentration 1 mM, screening conditions (PBS, 0.1% BSA, pH 7.4).
[5] abbreviates: metal salt concentration 5 mM, HEPES conditions (100 mM HEPES, 0.1% BSA, pH 7.5).
[6] abbreviates: metal salt concentration 5 mM, screening conditions (PBS, 0.1% BSA, pH 7.4).

Molecules are shown by their SMILES. ± gives the standard deviation of the averaged measurements.

On to `[Cl][Fe][Cl]` [iron(II) chloride], for which the residual bioluminescent signal turned out to be 95.6 ± 6% under setting [1]; 99.7 ± 4.5% under setting [2]; 2.39 ± 1.2% under setting [3]; 10.5 ± 2.6% under setting [4]; 0.172 ± 0.13% under setting [5]; 0.779 ± 0.37% under setting [6].
Consider `[Cl-].[Na+]` [sodium chloride], for which the residual bioluminescent signal runs as follows: under setting [1], 95.5 ± 3.6%; under setting [2], 99.4 ± 2.9%; under setting [3], 99.8 ± 3.9%; under setting [4], 102 ± 4.1%; under setting [5], 98.5 ± 2.6%; under setting [6], 99.4 ± 4.3%.
Take `O=C([O-])[O-].[K+].[K+]` [potassium carbonate]: the residual bioluminescent signal under setting [1] was found to be 91.3 ± 2.9%; the residual bioluminescent signal under setting [2] was found to be 100 ± 4%; the residual bioluminescent signal under setting [3] was determined as 92.1 ± 8.9%; the residual bioluminescent signal under setting [4] came out at 97.6 ± 3%; the residual bioluminescent signal under setting [5] came to 95.6 ± 1.7%; the residual bioluminescent signal under setting [6] was 96.6 ± 3.6%.
Turning to `O.O.O.O.O.O.O.O=S(=O)([O-])[O-].[Mg+2]` [magnesium sulfate], the residual bioluminescent signal runs as follows: under setting [1], 91 ± 1.1%; under setting [2], 97.44 ± 0.7%; under setting [3], 99 ± 1.7%; under setting [4], 95.09 ± 0.87%; under setting [5], 107 ± 3.1%; under setting [6], 95.5 ± 2.1%.
With `O=S(=O)([O-])[O-].[Mn+2]` [manganese(II) sulfate], the residual bioluminescent signal reads like this: under setting [1], 93.9 ± 2.1%; under setting [2], 96.1 ± 2.1%; under setting [3], 95 ± 3%; under setting [4], 92.7 ± 1.3%; under setting [5], 96 ± 1.4%; under setting [6], 73.4 ± 2.1%.
Take `[Cl][Pt-2]([Cl])([Cl])[Cl].[K+].[K+]` [potassium tetrachloroplatinate(II)]: the residual bioluminescent signal under setting [1] was determined as 91.45 ± 0.79%; the residual bioluminescent signal under setting [2] was found to be 99.8 ± 2.3%; the residual bioluminescent signal under setting [3] is 8.06 ± 0.51%; the residual bioluminescent signal under setting [4] was found to be 7.81 ± 1.1%; the residual bioluminescent signal under setting [5] worked out at 7.52 ± 0.31%; the residual bioluminescent signal under setting [6] was 5.07 ± 0.66%.
Consider `CC#N.CC#N.CC#N.CC#N.F[B-](F)(F)F.[Cu+]` [tetrakis(acetonitrile)copper(I) tetrafluoroborate], for which the residual bioluminescent signal reads like this: under setting [1], 92.6 ± 2.9%; under setting [2], 90 ± 3%; under setting [3], 0.251 ± 0.095%; under setting [4], 0.838 ± 0.074%; under setting [5], 0.149 ± 0.095%; under setting [6], 0.354 ± 0.31%.

These data come from the supplement of paper PMC11628255, “Interference of metal ions on the bioluminescent signal of firefly, Renilla, and NanoLuc luciferases in high-throughput screening assays” (Frontiers in Chemistry, 2024).
